Results: PubChem BioAssay (NCATS)
Activity calls are given as the source filed them. Calls follow the shape of the full dose curve.

Assay: qHTS drug screen for cell cycle checkpoint inhibitors in PARPi-resistant BRCA-mutant ovarian cancer cell lines. (AID 1963452)
Conditions: PEO1/OlaR viability, CellTiter-Glo luminescence, 96 h; for Z-AUC: stronger effect = lower value
Description: Women's Malignancies Branch, Center for Cancer Research (CCR),
National Cancer Institute (NCI), National Institutes of Health (NIH), Bethesda, MD
Poly (ADP-ribose) polymerase inhibitors (PARPis) have changed the treatment paradigm in breast cancer gene (BRCA) - mutant high-grade serous ovarian carcinoma (HGSC). However, most patients eventually develop resistance to PARPis, highlighting an unmet need for improved therapeutic strategies. Using high-throughput drug screens, we identified ataxia telangiectasia and rad3-related protein/checkpoint kinase 1 (CHK1) pathway inhibitors as cytotoxic and further validated the activity of the CHK1 inhibitor (CHK1i) prexasertib in PARPi-sensitive and -resistant BRCA-mutant HGSC cells and xenograft mouse models. CHK1i monotherapy induced DNA damage, apoptosis, and tumor size reduction. We then conducted a phase 2 study (NCT02203513) of prexasertib in patients with BRCA-mutant HGSC. The treatment was well tolerated but yielded an objective response rate of 6% (1 of 17; one partial response) in patients with previous PARPi treatment. […] BRCA reversion mutation in previously PARPi-treated BRCA-mutant patients was not associated with resistance to CHK1i.
Among others, 1082 oncology drugs, both approved and investigational, were prioritized based on their status in clinical trial development. […] Drugs with average Z-AUC values less than -1.0 in all three cell lines were classified as "hits" resulting in 151 oncology drug hits. The screen also confirmed cross-resistance between olaparib and other PARPis (rucaparib, niraparib, and talazoparib) in PARPi-resistant PEO1/OlaR and PEO4.
[1] G. L. Lin, K. M. Wilson, M. Ceribelli, B. Z. Stanton, P. J. Woo, S. Kreimer, E. Y. Qin, X. Zhang, J. Lennon, S. Nagaraja, P. J. Morris, M. Quezada, S. M. Gillespie, D. Y. Duveau, A. M. Michalowski, P. Shinn, R. Guha, M. Ferrer, C. Klumpp-Thomas, S. Michael, C. McKnight, P. Minhas, Z. Itkin, E. H. Raabe, L. Chen, R. Ghanem, A. C. Geraghty, L. Ni, K. I. Andreasson, N. A. Vitanza, K. E.Warren, C. J. Thomas, M. Monje, Therapeutic strategies for diffuse midline glioma from high-throughput combination drug screening. Sci. Transl. Med. 11, (2019).
[2] T. M. Yamamoto, A. McMellen, Z. L. Watson, J. Aguilera, R. Ferguson, E. Nurmemmedov, T. Thakar, G. L. Moldovan, H. Kim, D. M. Cittelly, A. M. Joglar, E. P. Brennecke, H. Wilson, K. Behbakht, M. J. Sikora, B. G. Bitler, Activation of Wnt signaling promotes olaparib resistant ovarian cancer. Mol. Carcinog. 58, 1770 - 1782 (2019).
PROTOCOL TABLE (as described by Inglese J, Shamu CE and Guy RK. 2007)
SEQUENCE No. (e.g., 1, 2, 3, etc.); […] (e.g., Cells, Incubation, Reagent, etc.); VALUE; DESCRIPTION.
1; Compounds; 20nL; 1536-well white tissue culture-treated plates.
2; Cells; 5 uL; PEO1, PEO4, and PEO1/OlaR cells at 600 cells per well.
3; Incubation; 96 hr; 37C, 95% humidity, 5% CO2.
4; Reagent; 3 uL; CellTiter-Glo (Promega).
5; Incubation; 15 min; room temperature.
6; Detection; Luminescence, PHERAstar (BMG Labtech) plate reader.
NOTES (numbers refer to Sequence numbers above)
1. MIPE 5.0 compounds were acoustically dispensed by Echo Acoustic Liquid Handler (Beckman Coulter Life Sciences). Each compound was plated at an 11-point concentration range with 1:3 dilution. Bortezomib, a proteasome inhibitor (final concentration, 20 uM), was used as a positive.
2. PEO1, PEO4, and PEO1/OlaR were trypsinized and dispensed in 5 uLof growth medium using a Multidrop Combi dispenser at a density of 600 cells per well to allow compounds to be present during the exponential growth phase.
3. Plates were incubated for 96 hours at standard incubator conditions and covered by a stainless steel gasketed lid to prevent evaporation.
4. Three microliters of CellTiter-Glo (Promega) were added to each well.
5. Plates were incubated at room temperature for 15 min with a stainless-steel lid in place.
6. Luminescence readings were taken using PHERAstar (BMG Labtech). […]

[1] = measured here: PEO1 parental Z-AUC
Potency is read from the fitted curve at half-maximal effect.

## Cc1[nH]c2ccccc2c1CCNCc1ccc(/C=C/C(=O)NO)cc1
  Potency: 77.6 nM (active)
[1]
  Z-AUC: -1.48
Measured here: PEO4 Z-AUC
  Z-AUC: -1.35

## NCC1CCN(c2nccc(-c3ccc4ccccc4c3)n2)CC1
  Z-AUC: -1.15 (inactive)
[1]
  Z-AUC: 0.563
Measured here: PEO4 Z-AUC
  Z-AUC: -0.738

## CC[C@@H](C)Nc1cc(C(=O)NC2CC3CCC(C2)N3c2ccc(C(=O)C3CC3)cn2)c(C)cc1C(N)=O (some centres not stated)
  Z-AUC: -1.08 (inactive)
[1]
  Z-AUC: -1.13
Measured here: PEO4 Z-AUC
  Z-AUC: -0.342

## O=C(CCl)Nc1cccc(NC2=NS(=O)(=O)c3ccccc32)c1
  Z-AUC: -0.599 (inactive)
[1]
  Z-AUC: -0.67
Measured here: PEO4 Z-AUC
  Z-AUC: -0.526

## Cn1ncc2cc(-c3cnc(N)c(Cl)c3N3CCC4(CCNC4=O)CC3)ccc21
  Z-AUC: -0.513 (inactive)
[1]
  Z-AUC: -0.91
Measured here: PEO4 Z-AUC
  Z-AUC: -1.02

## CCCOc1ccc(CCc2nc3cc(-c4c(C)noc4C)ccc3n2CCN2CCOCC2)cc1
  Z-AUC: -0.591 (inactive)
[1]
  Z-AUC: -0.719
Measured here: PEO4 Z-AUC
  Z-AUC: -0.728

## C[C@@H]1COCCN1c1cc(=O)n2c(n1)N(Cc1cncc(Cl)c1)[C@H](C(F)(F)F)CC2
  Z-AUC: -0.103 (inactive)
[1]
  Z-AUC: -0.0406
Measured here: PEO4 Z-AUC
  Z-AUC: -0.0495

## CC1(C)CN(C(=O)c2ccc(-c3cccc4nc(NC(=O)C5CC5)nn34)cc2)C1
  Z-AUC: 0.782 (inactive)
[1]
  Z-AUC: 0.925
Measured here: PEO4 Z-AUC
  Z-AUC: 1.32

## Cn1ncc(Cl)c1-c1cc(C(=O)NC(CN)Cc2ccc(F)c(F)c2)oc1Cl (configuration not stated)
  Z-AUC: 0.713 (inactive)
[1]
  Z-AUC: 0.319
Measured here: PEO4 Z-AUC
  Z-AUC: 0.353

## Cc1cc(F)c(C(=O)Nc2cccc(-c3nncn3C(C)C)n2)cc1-n1cnc(C2CC2)c1
  Z-AUC: -0.535 (inactive)
[1]
  Z-AUC: -0.555
Measured here: PEO4 Z-AUC
  Z-AUC: -0.37

## Cc1cc(-c2nc3cc(F)ccc3s2)ccc1NC(=O)[C@@H](N)CCCCN
  Z-AUC: -0.88 (inactive)
[1]
  Z-AUC: -1.06
Measured here: PEO4 Z-AUC
  Z-AUC: -1.32

## COC(C)(C)CCn1nc(Nc2c(C)cccc2C)c2cnc(Nc3ccc(OCCN4CCCC4)c(F)c3)nc21
  Z-AUC: -0.962 (inactive)
[1]
  Z-AUC: -0.494
Measured here: PEO4 Z-AUC
  Z-AUC: 0.564

## O=C(Cc1cccc(OC(F)(F)F)c1)Nc1ccc(CCCCc2nnc(NC(=O)Cc3ccccn3)s2)nn1
  Z-AUC: -1.13 (inactive)
[1]
  Z-AUC: -1.01
Measured here: PEO4 Z-AUC
  Z-AUC: -1.03

## CCN(c1cc(-c2ccc(CN3CCOCC3)cc2)cc(C(=O)NCc2c(C)cc(C)[nH]c2=O)c1C)C1CCOCC1
  Z-AUC: 0.506 (inactive)
[1]
  Z-AUC: 0.489
Measured here: PEO4 Z-AUC
  Z-AUC: 0.0284
